An excerpt weighted towards active compounds, which were near 21% of everything screened.
Pf growth 48h – inhibits P. falciparum growth in the first generation, 48 h. P. falciparum luciferase growth in erythrocytes, 48 h. Potency, µM (series often up to 28.7 µM), actives largely listed as inhibitors. hit rate 5.9% among 310,000. AID 504832
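A one-generation exposure of luciferase-tagged malaria parasites in RPMI 1640/Albumax erythrocyte culture, 37 C and 5% CO2. Inhibition is inferred from decreased luminescence after adding detection reagent.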
CHX counter – counter-screen hit for Shiga toxin inhibitors, cycloheximide. AID 2314. max response, %. cell reporter, cycloheximide protein synthesis inhibition counterscreen. hit rate 12% among 300,000; in the data active means max response mostly above about 13%, no sharp cut-off; inactive means mostly below about 14%; further: read at 38.3 µM for the half of the compounds with a filed dose
NS1 inh – inhibitors of influenza NS1 protein function | hit rate 0.4% among 270,000 | Potency, µM (titrated, usually from 46.1 µM); calls by dose curve; further: actives are rising curves; nearly all actives have a fitted effect of over 50% in size
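Recovery from NS1-induced slow growth read by OD600 in budding yeast switched to galactose assay medium (pH 6.0, -URA) at 1:100 dilution. Compound 23 nl per well; the matching strain lacking NS1 serves as control.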
Shiga inhibitor – blocks Shiga toxin action in Vero cells; inhibition, % at 38.7 µM; Vero cells, Shiga toxin protein synthesis inhibition reporter; hit rate 9.2% among 290,000; in the data active means inhibition mostly above about 28%, no sharp cut-off; inactive means mostly below about 43%
Sm TGR block – S. mansoni TGR enzyme inhibition; AID 485364; hit rate 3% among 360,000; purified TGR, DTNB reduction, TNB absorbance 405 nm; Potency, µM (series often up to 114 µM), usual class: inhibitors; Q962Y6; further: nearly all actives have a fitted effect of over 60% in size
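TGR 20 nM + NADPH 100 uM (dispensed conc.), cpd preinc 15 min RT; start with NADPH (500 uM addition) then DTNB (15 mM addition). Kinetic TNB absorbance, 405 nm filter. Four-parameter Hill fit across titration.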
Pf growth 96h – inhibits malaria parasite growth, 96 h | P. falciparum luciferase reporter growth, 96 h | Potency, µM (top dose mostly 28.7 µM), usual class: inhibitors | hit rate 6.9% among 320,000 | AID 504834
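P. falciparum expressing integrated firefly luciferase grown in erythrocytes (2% hematocrit, 0.05% parasitemia final) with compounds for 96 hours at 37 C, 5% CO2. Growth inhibition read as loss of luminescence after adding luciferase detection reagent.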
Large screens that a line does not name were inactive. Unless noted, the call rests on the fitted dose curve; in most records, active means well fitted curve in the direction sought with a large enough effect; inconclusive means small, poorly fitted or top-dose-only effect, or another doubt; inactive means no such curve, though single readings can be large; an effect the other way counts as inactive or inconclusive.

O=S(=O)(NCCc1ccccn1)c1ccc(F)c(F)c1	Pf growth 96h 5.2µM
O=C(NN=C(Cc1ccccc1)Cc1ccccc1)C1CC1	CHX counter 20.9 (no result: NS1 inh)
COc1ccc(CCNC(=O)Cn2c(=O)c3cccn3c3ccccc32)cc1OC	none (no result: Pf growth 48h, CHX counter, NS1 inh, Shiga inhibitor, Pf growth 96h)
O=C1OC(NC(=O)c2ccccc2)C(n2cc(CO)nn2)=C1Cl (centres undefined)	Sm TGR block 0.79µM, Pf growth 96h inconclusive
O=C(CC1(O)C(=O)Nc2ccccc21)c1ccc(-n2cnnn2)cc1 (centres undefined)	CHX counter 24, Pf growth 96h inconclusive (no result: NS1 inh)
COc1ccc(S(=O)(=O)N2CCC(C(=O)N3CCN(C)CC3)CC2)cc1Cl	none
O=C1OCCN1C(=O)[C@H]1[C@H](c2ccc([N+](=O)[O-])cc2)C(c2ccccc2)=NN1c1ccccc1	none (no result: Pf growth 48h, NS1 inh, Sm TGR block, Pf growth 96h)
COc1cc(OC)c(C(=O)O/N=C(\N)c2ccccn2)cc1OC	CHX counter 14, Shiga inhibitor 78
O=S(=O)(Nc1cccc(-c2ccc(N3CCOCC3)nn2)c1)c1ccc(F)cc1F	none (no result: Pf growth 48h, CHX counter, NS1 inh, Shiga inhibitor, Pf growth 96h)
Cc1ccc(NC2=Nc3ccccc3N3C2=Nc2c(c(C)nn2-c2ccccc2)C3c2ccc(O)c(O)c2)cc1 (centres undefined)	Pf growth 48h inconclusive, NS1 inh inconclusive, Pf growth 96h inconclusive
Cc1ccc(C)c(N2CCN(C(=O)CCCn3ncn4c(cc5occc54)c3=O)CC2)c1	none
CCC1CCCCN1Cc1cn2c(-c3ccc(Br)cc3)nnc2s1 (centres undefined)	none (no result: Pf growth 48h, CHX counter, NS1 inh, Shiga inhibitor, Pf growth 96h)
CNc1nc(N/N=C/c2cc3c(cc2[N+](=O)[O-])OCO3)nc(Nc2ccccc2)n1	Pf growth 48h 2.62µM (no result: NS1 inh)
CC(=O)c1ccc(S(=O)(=O)N(C)CCCC(=O)N(C)Cc2c(F)cccc2Cl)cc1	Pf growth 48h inconclusive, Pf growth 96h 11.7µM
Cc1ccc(-n2nnc(-c3nccn3C)n2)cc1	CHX counter 11
CC(=O)c1ccc(NC(=O)Nc2nnc(N3CCCC(C)C3)s2)cc1 (centres undefined)	none (no result: Pf growth 48h, CHX counter, NS1 inh, Shiga inhibitor, Pf growth 96h)
CC1(c2ccccc2)ON(c2ccccc2C(F)(F)F)C1=O (centres undefined)	Pf growth 48h 4.1µM, Pf growth 96h inconclusive (no result: CHX counter, NS1 inh, Shiga inhibitor)
CC1Cc2cc(S(=O)(=O)NCc3ccc(Cl)cc3)ccc2N1C(=O)C1CCC1 (centres undefined)	none (no result: Pf growth 48h, CHX counter, NS1 inh, Shiga inhibitor, Pf growth 96h)
O=C(Nc1ccc([N+](=O)[O-])cc1)c1cc2ccccc2nc1Cl	Pf growth 48h inconclusive, CHX counter 20.1, Pf growth 96h inconclusive
CCOC(=O)c1c(C)oc2ncnc(Nc3ccc(F)cc3Cl)c12	none (no result: Pf growth 48h, CHX counter, NS1 inh, Shiga inhibitor, Pf growth 96h)
[O-][N+]1(CC[N+]2([O-])CCCCC2)CCCCC1	none (no result: Pf growth 48h, CHX counter, Shiga inhibitor, Sm TGR block, Pf growth 96h)
CN(C)[C@H]1C(=O)C(C(=O)NCN2CCCC2)=C(O)[C@]2(O)C(=O)C3=C(O)c4c(O)cccc4[C@@](C)(O)[C@H]3C[C@@H]12	none (no result: CHX counter, NS1 inh, Shiga inhibitor, Sm TGR block)
COCCN1CCC(CNCc2cn(-c3cc(C)ccc3C)nc2-c2ccccc2)C1 (centres undefined)	Pf growth 48h 4.7µM, Pf growth 96h inconclusive
O=C(COC(=O)c1ccccc1SCC(=O)N1CCCC1)Nc1ccccc1	CHX counter 17.4, Pf growth 96h inconclusive
Fc1ccc(NC(=S)NCc2ccccc2)cc1	Pf growth 96h 15µM
Cn1c(SCC(=O)c2ccc3c(c2)OCO3)nnc1C1COc2ccccc2O1 (centres undefined)	Pf growth 48h inconclusive, NS1 inh inconclusive, Pf growth 96h 11.7µM
O=C(O)c1ccc(N/N=C/c2cccc3cccnc23)cc1	CHX counter 49, Shiga inhibitor 83
COc1ccc(OC)c(CN2CCN(C(=O)c3cc4ccccc4cc3O)CC2)c1	Pf growth 48h 4.7µM, Pf growth 96h 2.3µM
CCOc1ccc(CCNC(=O)C2CCN(Cc3nc(-c4ccc(OC)c(OC)c4)oc3C)CC2)cc1OCC	none (no result: Pf growth 48h, CHX counter, NS1 inh, Shiga inhibitor, Pf growth 96h)
COc1ccccc1Nc1ncnc2c1c(C)c(C)n2CCO	CHX counter 42.1, Shiga inhibitor 60.8
Cc1nc(Cl)sc1C(=O)Nc1ccc2ccccc2c1	CHX counter 66, Shiga inhibitor 192
O=C(Nc1ccon1)c1csc2c1CCCC2	none (no result: Pf growth 96h)
CN(C)C(=O)N1CCCC(C(=O)NCCc2ccccc2)C1 (centres undefined)	CHX counter 26.0, Shiga inhibitor 95.1
COc1ccccc1-c1cc(=O)c2c(O)ccc([N+](=O)[O-])c2o1	Pf growth 48h 12µM, Sm TGR block inconclusive, Pf growth 96h 10µM
COc1ccccc1NC(=S)NC(=O)c1ccc(-c2ccc(Cl)cc2)o1	none
CCN(CC)C1CCN(Cc2c(C(=O)N3CCCCCCC3)nc3ccc(Cl)cn23)C1 (centres undefined)	Pf growth 48h inconclusive, Pf growth 96h 12µM
CCOC(=O)c1cnc(SC2CCc3ccccc3C2=O)nc1N (centres undefined)	CHX counter 33, Shiga inhibitor 71, Sm TGR block inconclusive
Cc1ccc(NC(=O)CN2C(=O)N/C(=C/c3cc(C)n(-c4ccc(C(=O)O)cc4)c3C)C2=O)cc1	Shiga inhibitor 84, Sm TGR block 45µM, Pf growth 96h inconclusive (no result: NS1 inh)
CC(=O)NS(=O)(=O)c1ccc(NC(=O)/C=C/c2ccco2)cc1	Sm TGR block 3.5µM (no result: NS1 inh)
Cc1cc(C)c2oc(C(=O)N(Cc3ccccc3)c3ccccn3)cc(=O)c2c1	Pf growth 48h 12µM, Pf growth 96h inconclusive
Cc1ccc(C(=O)CC(=O)c2ccc(C)cc2O)cc1	CHX counter 39, Shiga inhibitor 87, Pf growth 96h 7.4µM
O=C(NCCC(=O)N1CCCC(C(F)(F)F)C1)c1ccc(Br)cc1 (centres undefined)	Pf growth 96h inconclusive
COc1ccc(C(=O)Nc2c(N)nc(SCC(=O)c3ccccc3)[nH]c2=O)cc1	Pf growth 96h inconclusive
O=S(=O)(Nc1ccc2c(c1)OCCO2)c1cccs1	Pf growth 48h inconclusive, CHX counter 53.7, Shiga inhibitor 82.9, Pf growth 96h inconclusive
Cn1cnc2cc(NC(=O)c3ccc(Cl)cc3)ccc21	CHX counter 27, Shiga inhibitor 55, Pf growth 96h inconclusive
O=S(=O)(NC1CCCCC1N1CCC(O)CC1)c1ccccc1 (centres undefined)	Pf growth 96h inconclusive
Cc1nn(C)c(C)c1CNC(=O)Nc1cccc(Cl)c1C	CHX counter 31.8 (no result: NS1 inh)
O=C(Cn1c(=S)[nH]c2ncccc2c1=O)NCCc1ccccc1	none (no result: NS1 inh)
Cc1ccc(NC(=O)NCc2cccnc2)cc1C	none
Cn1c(C(=O)N2CCC(C(=O)N3CCN(Cc4ccc5c(c4)OCO5)CC3)CC2)cc2sccc21	Pf growth 48h inconclusive, Pf growth 96h 10µM
